Data from the supplement of paper PMC10338343.
± gives the standard deviation.

Test system: MILI (PIWIL2) piRISC loaded with L1MC piRNA (26 nt)
Assay: pre-steady-state target cleavage rate (min^-1); guide: L1MC piRNA 5'p-UAACUAAAUACUAUGCAAGCUGUAGG; MIWI and MILI are mouse PIWI proteins and EfPiwi is from a freshwater sponge; tags in brackets are library labels; higher = faster piRNA-guided slicing of the target
Details: auxiliary factor: 500 nM mouse GTSF1
Method in brief: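 Cleave-'n-Seq reactions paired 0.1 nM transcribed, DNA-blocked target RNA library with 1 nM active affinity-purified piRISC holding one synthetic guide, plus or minus 500 nM GTSF1 partner protein, in HEPES–potassium acetate buffer at 33 °C for 0–8 or 0–960 min. After sequencing of uncleaved targets and normalisation to depth and weakly complementary targets, the pre-steady-state cleavage rate was taken from a burst-and-steady-state fit. Three trials were pooled, and k3 was capped at 0.0001 min^-1.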

| Sequence | pre-steady-state target cleavage rate |
| --- | --- |
| UCCUGCUAGAGCUUGCAUAGUAUUUAGUAA | 0.161 ± 0.023 |
| UCCUGCUAGAGCUUGCAUAGAAUUUAGUUA | 0.0404 ± 0.0063 |
| UCCUGGAACAGCUUGCAUAGUAUAUAGUAA | 0.124 ± 0.022 |
| UCCUCCUACAGCUUGCAUACUAUUUACAAA | 0.0449 ± 0.012 |
| UCCUGGAUCACCUUGCAUAGUAUUUAGAUA | 0.111 ± 0.025 |
| UCCUCCUACAGCUUGCAUAGUAAAUACAAA | 0.0608 ± 0.018 |
| UCCUGGAUCUCCUUGCAUAGUAUUUAGAAA | 0.192 ± 0.031 |
| UCCUGCUACAGCUUGCAUAGUAUAUACAAA | 0.0701 ± 0.019 |
| UCCUCCUACAGCUUGCAUAGUAUAAAGAAA | 0.0951 ± 0.023 |
| UCCUCCUACAGCUUGCAUAGUAAUUACAAA | 0.18 ± 0.039 |
| UCCUGCUAGAGCUUCCAUAGUAUUUAGUUA | 0.246 ± 0.047 |
| UCCUCCUACAGCUUGCAUAGUAAAUUCAAA | 0.125 ± 0.03 |
| UCCUGCUACAGCUUGCAUAGAAUUUUGUUA | 0.06 ± 0.013 |
| UCCUCCUACAGCUUGCAUACUAAUUAGUUA | 0.0267 ± 0.0069 |
| UCCUGCUACAGCUUGGAUAGUAAUUAGUUA | 0.204 ± 0.021 |
| UCCUGGAUGAGCUUGCAUAGUAUUUAAUUA | 0.0516 ± 0.014 |
| UCCUGCUACAGCUUCCAUAGUAUUUAGUUA | 0.0846 ± 0.028 |
| UCCUGGAUCAGCUUGCAUAGUAUAAAGUAA | 0.11 ± 0.024 |
| UCCUGCUACUGCUUGCAUAGUAUUUACAAA | 0.0206 ± 0.0071 |
| UCCUGCUACAGCUAGCAUAGUAUUUAGAUA | 0.151 ± 0.028 |

| Sequence | pre-steady-state target cleavage rate |
| --- | --- |
| UCCUCCUACAGCUUGCAAACUAUUUAGUUA | 0.0393 ± 0.0078 |
| UCCUGCUACAGCUUGCAUAGUAUUAUGUUA | 0.231 ± 0.047 |
| UCCUGGUACAGCUUGCAUUGUAUUUAGAUA | 0.0565 ± 0.016 |
| UCCUGCUACAGCUUGCAUAGUAUUUUGAAA | 0.112 ± 0.029 |
| UCCUCCUACAGCUUGCAUAGUAUUAACAAA | 0.11 ± 0.023 |
| UCCUCCUACAGCUUCCAUAGUAUUUAGUUA | 0.0831 ± 0.025 |
| UCCUGGAUGUGCUUGCAUAGUAUUUAGUAUA | 0.131 ± 0.019 |
| UCCUCCUACAGGUUCCAUAGUAUUUAGUUA | 0.0813 ± 0.027 |
| UCCUGCUACAGCUUGCAUAGUUUAUAGUUA | 0.0528 ± 0.017 |
| UCCUGGAUCAGCUUGCAUACUAUUUACUUA | 0.0867 ± 0.02 |
| UCCUCCUAGAGCUUGCAUAGUUUUUAGUUA | 0.0719 ± 0.011 |
| UCCUGCUACAGCUUGCAUAGGAUUUAGUUA | 0.00856 ± 0.0037 |
| UCCUGGAUGAGCUUGCAUUGUAUUUAGAUA | 0.156 ± 0.038 |
| UCCUGCUACAGCUUGCAUAGUUUUUAGUAA | 0.0393 ± 0.011 |
| UCCUGGUACAGCUUGCAUAGUAUUAUCUAA | 0.0327 ± 0.012 |
| UCCUGGAUCAGCUUGCAUAGUAUUUUGAUA | 0.0355 ± 0.013 |
| UCCUGCUACAGCUUGCUUAGUAUUUAGAUA | 0.0729 ± 0.015 |
| UCCUCCUACAGCUUGCAUAGUAAAAAGUAA | 0.0657 ± 0.019 |
| UCCUCCUACAGCUUGCAUAGUAUUAAGUAA | 0.17 ± 0.037 |
